From PubChem
KB-3-1 cytotox = qHTS assay for MDR1-selective chemotherapeutics: Primary screen using the parental adenocarcinoma cell KB-3-1. KB-3-1 viability, CellTiter-Glo ATP luminescence, 72 h. Potency, µM (series often up to 46.1 µM), actives largely listed as cytotoxic. hit rate 1.4% among 400,000; also: % is scaled to controls: 0 for no effect and ±100 for the full control effect; nearly all actives have a fitted effect of over 60% in size
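Cytotoxicity measured as CellTiter-Glo luminescence after 72 h at 37 C. Compound titrations were pinned onto drug-naive KB-3-1 parental adenocarcinoma cells grown in DMEM with 10% FBS, and normalized data fitted to concentration-response curves.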
SW480 rereplic = A quantitative high throughput screen for small molecules that induce DNA re-replication in SW480 colon adenocarcinoma cells; SW480 DNA re-replication, Hoechst DNA content imaging, 48 h; Potency, µM (highest dose often 46.1 µM), without a hit: top-dose re-replication activation, most hits filed as activators; hit rate 1.8% among 340,000; AID 624297, 2012; also: % of control where 0% means no effect; nearly all actives have a fitted effect of over 55% in size
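Per well, 250 cells were exposed to pinned compound for 48 hr. Nuclear DNA was visualised with Hoechst (40 min, 37 C) and total object intensity recorded by fluorescence scanning.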
KB-V1 MDR tox = qHTS assay for MDR1-selective chemotherapeutics: Primary screen using the drug-selected MDR subline cells KB-V1; KB-V1 MDR cells viability, CellTiter-Glo, 72 h; Potency, µM (top dose mostly 46.1 µM), most hits filed as cytotoxic; hit rate 3.4% among 400,000; also: % is scaled to controls: 0 for no effect and ±100 for the full control effect; nearly all actives have a fitted effect of over 60% in size
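Drug-selected KB-V1 cells, grown in DMEM lacking phenol red with 10% FBS, receive compound titrations; after three days at 37 degrees C, surviving cell ATP is quantified by CellTiter-Glo luminescence and responses normalized and curve-fitted.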
MCF10A rereplic = A quantitative high throughput screen for small molecules that induce DNA re-replication in MCF 10a normal breast cells. Potency, µM (titrated, usually from 46.1 µM), for the others: at the highest dose activity, positive = re-replication, most hits filed as activators. MCF 10A DNA re-replication, Hoechst nuclear intensity, 48 h. hit rate 2.9% among 350,000; also: % of control where 0% means no effect; nearly all actives have a fitted effect of over 50% in size
ELG1 DNA repair = qHTS screen for small molecules that inhibit ELG1-dependent DNA repair in human embryonic kidney (HEK293T) cells expressing luciferase-tagged ELG1 | hit rate 2.3% among 330,000 | Potency, µM (series often up to 46.1 µM), for the others: at the top dose activity change, negative = inhibition, hits mostly inhibitors | AID 504467, 2011 | HEK293T ELG1-luciferase reporter, luminescence, 16 h; DNA damage induced by 5-fluorouridine; also: % is scaled to controls: 0 for no effect and ±100 for the full control effect; nearly all actives have a fitted effect of over 55% in size
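In this reporter screen, reduction of luminescence relative to DMSO vehicle indicated activity. Compounds and 5-fluorouridine were added together to 2,000 cells per well, incubated for 16 hr at 37 °C, then developed with ONE-Glo.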
Starred values were filed as active, the others as inactive; i = inactive; u = inconclusive; x = no result given; ! = not confirmed by another sample; [ ] = remark or other dose. This is a sample that favours compounds with a hit; in the whole collection about 8.1% have one here. Calls follow the shape of the dose curve; as a rule, active = well fitted curve in the direction sought with a large enough effect; inconclusive = small, poorly fitted or top-dose-only effect, or another doubt; inactive = no such curve, though single readings can be large; an effect the other way counts as inactive or inconclusive. Potency is read from the fitted curve at half-maximal effect.

SMILES | KB-3-1 cytotox | SW480 rereplic | KB-V1 MDR tox | MCF10A rereplic | ELG1 DNA repair
O=C(Nc1ccccc1N1CCOCC1)C1CCN(S(=O)(=O)c2ccccc2F)CC1 | i | -141.9% | 8.2µM* | -2.0% | -5.7%
COc1ccc(OC)c(CNc2ccc([N+](=O)[O-])cc2C)c1 | i | 3.6% | u | -8.7% | -29.8%
Cc1ccc(C(=O)OCC(=O)N(C)c2ccccc2)c(C)c1 | i | u | i | -2.4% | 15.3%
O=C(CN1C(=O)CCC1=O)c1ccc(-c2ccccc2)cc1 | i | -39.5% | i | -6.5% | u
CCOc1ccc(Br)cc1/C(C)=N\NC1=NCCN1 | 6.51µM* | u | u | u | u
O=C1CCCN1C(=O)COc1cc(F)ccc1[N+](=O)[O-] | i | -5.9% | u | 3.5% | 9.0%
CCOC(=O)c1cc(-c2ccccc2)n(CCC(=O)N2CCN(c3ccccn3)CC2)c1C | u | 0.7% | u | 4.8% | 23.1µM*
CC(C)(C)OC(=O)N1CCC(C(=O)N[C@@H](Cc2ccccc2)C(=O)O)(c2ccccc2)CC1 | i | 0.461µM*! | i | u | -8.1%
CC(C)N1CCC(=NNC(=O)c2ccc(Br)o2)CC1 | i | -4.3% | i | 12.1% | 27.6%
COc1ccc(CCCC(=O)NCc2ccccc2)cc1C | u | u | 6.51µM* | 8.2µM* | -1.6%
Cc1ccc(Nc2nc(N)nc(CN3CCN(c4ccccc4)CC3)n2)cc1Cl | i | 10.0% | 16.4µM* | 18.4µM* | u
CCN1C(=O)[C@@H]2Cc3c([nH]c4ccccc34)C(c3ccc(OC)cc3)N2C1=S (some centres undefined) | u | u | u | 20.6µM* | u
CCC(=O)N/C(N)=N/c1nc(C)c2cc(C)c(C)cc2n1 | i | u | i | -2.0% | 22.8%
Cc1ccc(CNC(=O)c2sc3nc4c(c(C(F)(F)F)c3c2N)CCC4)cc1 | i | 2.0% | u | 9.9% | -1.6%
COc1cc(C(=O)NC2CCN(C)CC2)ccc1Nc1ncc2c(n1)N(C1CCCC1)CCC(=O)N2C(C)C | u | -4.6%[9.22 µM] | i | u | x
COc1ccc(NC(=O)CN(C)CC(=O)NC(=O)NC2CCCCC2)cc1 | i | -1.1% | i | 0.0% | -24.3%
Cc1ccc2cc(C=O)c(N(C)C)nc2c1 | i | u | i | 5.3% | 15.6%
CCc1c(C)nc(SCC(=O)N2CCCCC2C)[nH]c1=O (centres undefined) | i | -3.2% | i | 8.8% | u
COC(=O)C1=CN(CC2CCCO2)C=C(C(=O)OC)C1c1ccsc1 (centres undefined) | i | -19.1% | i | 6.0% | 15.7%
O=C(O)c1ccc(COc2ccc(Cl)cc2)o1 | i | -1.3% | i | -0.9% | u
CSc1ncnc2[nH]ncc12 | i | -6.4% | i | -8.9% | x
COc1c(Br)cc(Br)cc1/C=N/NC(=O)c1cccnc1 | 16.4µM* | 4.4% | i | u | -25.1%
Cc1[nH]n(-c2ccc(Cl)cc2)c(=O)c1/C=N/c1nnc(-c2ccccc2)s1 | u | -4.3% | i | 7.4% | u
CC(=O)c1cc(NC(=O)c2ccc([N+](=O)[O-])cc2)c(=O)oc1C | i | 25.4% | i | 16.4µM* | -5.4%
CSc1nc(-c2ccc(C)cc2)nc(C(Cl)Cl)n1 | 7.31µM* | 18.4% | 18.4µM* | u | u
SMILES | KB-3-1 cytotox | SW480 rereplic | KB-V1 MDR tox | MCF10A rereplic | ELG1 DNA repair
O=C(Nc1ccc([N+](=O)[O-])cc1)C(Cc1ccccc1)N1C(=O)c2cccc3cccc(c23)C1=O (centres undefined) | u | 18.4µM* | u | 11.6µM* | 5.6%
O=C(c1cc(COc2c(F)cccc2F)on1)N1CCC(c2ccncc2)CC1 | 23.1µM* | -5.0% | u | u | u
Cc1ccc(Nc2nc(N/N=C/c3c[nH]c4ccccc34)nc(N3CCOCC3)n2)cc1 | i | 13µM* | u | u | 16.4µM*
Cc1c(O)ccc2c(CC(=O)N[C@@H](Cc3ccccc3)C(=O)O)cc(=O)oc12 | i | u | i | 23.1µM* | -0.9%
COc1cc(-c2nnc(SCc3c(F)cccc3Cl)o2)cc(OC)c1OC | u | -0.4% | u | u | u
CC(C)CN(C(=O)Cn1c(C(F)(F)F)nc2ccccc21)c1c(N)n(Cc2ccccc2)c(=O)[nH]c1=O | i | 0.2% | i | 0.4% | x
COc1ccc(C(=O)Nc2ccc(C3=NNC(=O)CC3C)cc2NC(=O)c2ccc(OC)cc2)cc1 (centres undefined) | i | u | u | 13.1% | 16.4µM*
Cc1ccc(-c2cc3ncc(C(=O)c4cc([N+](=O)[O-])ccc4O)cn3n2)cc1 | 16.4µM* | x | i | x | x
COC(=O)c1c(N)sc(Cc2ccccc2)c1C | i | -20.7% | i | 13.1% | -3.1%
O=[N+]([O-])c1ccc(CN2CCCCCC2)cc1 | i | -7.6% | i | 7.0% | -2.0%
COc1ccc(C(=O)Nc2ccc(NC(=O)c3cccs3)cc2)cc1OC | i | x | i | x | x
COc1cc(OC)c(C2=NOC(C(=O)NCc3cccs3)C2)cc1Cl (centres undefined) | i | 9.2µM* | 7.31µM* | u | 1.3%
Cc1nc(-c2cccc(NC(=O)Nc3ccccc3C(F)(F)F)c2)no1 | i | x | i | x | x
COc1ccc(S(=O)(=O)N2CCC3(CC2)OCCN3S(=O)(=O)c2c(C)cc(C)cc2C)cc1 | i | 3.7% | i | -1.9% | -15.5%
CCOc1cc(CNCCO)cc(Br)c1OCc1ccccc1Cl | u | -5.6%[9.22 µM] | 23.1µM* | u | 5.5%
CCOC(=O)c1sc2nc3c(SCCC#N)cc(C(=O)c4cc(F)ccc4O)cn3c(=O)c2c1C | i | 19.2% | i | 18.4% | -16.3%
C[C@@H]1CN(CCCn2c3ccccc3c3ccccc32)C[C@H](C)N1 | x | u | x | 18.5% | x
O=C(CN1C(=O)NC2(CCCCCC2)C1=O)N1CCC(Cc2ccccc2)CC1 | u | 0.6% | 18.4µM* | 25.1% | u
COc1ccc(Cl)cc1NC(=O)CN(C)C(=O)c1cn2ccccc2n1 | u | 13µM* | u | u | u
O=C(Nc1cc(C(F)(F)F)ccc1-n1cncn1)c1ccc([N+](=O)[O-])o1 | 20.6µM* | 9.2µM* | u | u | u
CSc1cccc(NC(=O)CN(Cc2ccc(Cl)cc2)S(C)(=O)=O)c1 | i | -0.9% | 11.6µM* | 1.6% | -13.9%
